Measured values reported in PubChem BioAssay AID1159580 (chemical genetic matrix, 2015).
Values joined by “and” are separate entries in the source; they are usually repeats but may differ in a detail not shown here. Identical values can stand only once. Among all 5,500 compounds or so, about 2,000 (36%) were called active. Not shown: some 18% with an inconclusive outcome. No stated cut-off is given here; in the data, active means normalized growth mostly below about 0.91 (no sharp cut-off); inconclusive means no clear call, values can overlap the other calls; inactive means mostly above about 0.92. The list shows a part of the results.

Test: chemical genetic growth profiling, strain panel (AID 1159580);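 further: tested at 20 µM; growth read once vehicle control cultures reached saturation at 30 °C; 1 = growth at the plate median or of vehicle wells; lower values mean less growth of the strain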
Conditions: S. cerevisiae deletion strains, growth OD

Measured: normalized growth

CN1Cc2c(N)cccc2C(c2ccccc2)C1 (centres undefined)
inactive: locus YAL013W, strain DEP1, active compounds read low 1.01 | locus YAL021C, strain ccr4, active compounds read low 0.991 | locus YAL026C, strain drs2, active compounds read low 0.997 | locus YAL030W, strain snc1, active compounds read low 0.996 | locus YAL040C, strain CLN3, active compounds read low 0.991 | locus YBL061C, strain skt5, active compounds read low 1.01 | locus YBR009C, strain hhf1, active compounds read low 1.02 | locus YBR021W, strain FUR4, active compounds read low 1.01 | locus YBR023C, strain chs3, active compounds read low 1.02 | locus YBR171W, strain sec66, active compounds read low 1.02 | locus YBR229C, strain ROT2, active compounds read low 1.01 | locus YBR231C, strain swc5, active compounds read low 1 | locus YBR279W, strain paf1, active compounds read low 1.03 | locus YCL011C, strain gbp2, active compounds read low 1 | locus YCL016C, strain dcc1, active compounds read low 0.997 | locus YCL029C, strain bik1, active compounds read low 1 | locus YCL061C, strain MRC1 (second series), active compounds read low 0.989 | locus YCL069W, strain vba3, active compounds read low 1.01 | locus YCR088W, strain abp1, active compounds read low 1.01 | locus YDL005C, strain med2, active compounds read low 1 | locus YDL035C, strain GPR1, active compounds read low 1.02 | locus YDL040C, strain nat1, active compounds read low 1.01 | locus YDL074C, strain BRE1, active compounds read low 0.993 | locus YDL101C, strain DUN1, active compounds read low 1.01 | locus YDL134C, strain PPH21, active compounds read low 1.01 | locus YDL185W, strain tfp1, active compounds read low 1.01 | locus YDL192W, strain arf1, active compounds read low 1.02 | locus YDR001C, strain nth1, active compounds read low 1.01 | locus YDR069C, strain doa4, active compounds read low 1.02 | locus YDR101C, strain arx1, active compounds read low 1.01 | locus YDR137W, strain rgp1, active compounds read low 1.01 | locus YDR150W, strain NUM1, active compounds read low 1 | locus YDR159W, strain sac3, active compounds read low 1 | locus YDR162C, strain NBP2, active compounds read low 1.02 | locus YDR195W, strain ref2 1.02 | locus YDR297W, strain sur2, active compounds read low 1.01 | locus YDR318W, strain mcm21, active compounds read low 1.02 | locus YDR334W, strain swr1, active compounds read low 1.01 | locus YDR335W, strain msn5, active compounds read low 1.02 | locus YDR363W, strain ESC2, active compounds read low 0.963 | locus YDR388W, active compounds read low 1.02 | locus YDR392W, strain spt3, active compounds read low 0.938 | locus YDR502C, strain sam2, active compounds read low 1.01 | locus YEL003W, strain gim4, active compounds read low 1.01 | locus YEL037C, strain rad23, active compounds read low 1.01 | locus YEL061C, strain CIN8 (second series), active compounds read low 1 | locus YEL061C, strain CIN8, active compounds read low 1 | locus YER002W, strain NOP16, active compounds read low 1.01 | locus YER015W, strain faa2, active compounds read low 1.02 | locus YER016W, strain bim1, active compounds read low 1.01 | locus YER110C, active compounds read low 1.02 | locus YER111C, strain swi4, active compounds read low 1.01 | locus YER155C, strain BEM2 (second series), active compounds read low 1.01 | locus YER155C, strain BEM2, active compounds read low 1.01 | locus YER167W, strain BCK2, active compounds read low 1.02 | locus YFR010W, strain ubp6, active compounds read low 1.03 | locus YGL078C, strain dbp3, active compounds read low 1 | locus YGL086W, strain mad1, active compounds read low 0.999 | locus YGL167C, strain pmr1, active compounds read low 1.01 | locus YGL173C, strain kem1, active compounds read low 1.02 | locus YGL227W, strain vid30, active compounds read low 1.01 | locus YGL240W, strain doc1, active compounds read low 1.02 | locus YGL248W, strain PDE1, active compounds read low 0.991 | locus YGL253W, strain hxk2, active compounds read low 1 | locus YGR078C, strain PAC10, active compounds read low 0.991 | locus YGR135W, strain pre9, active compounds read low 1.04 | locus YGR229C, strain SMI1, active compounds read low 1.02 | locus YGR252W, strain gcn5, active compounds read low 1 | locus YHR013C, strain ard1, active compounds read low 0.995 | locus YHR027C, strain rpn1, active compounds read low 1.02 | locus YHR030C, strain SLT2, active compounds read low 1.01 and 1.07 | locus YHR079C, strain IRE1 (second series), active compounds read low 1.01 | locus YHR079C, strain IRE1, active compounds read low 0.985 | locus YHR094C, strain hxt1, active compounds read low 1.02 | locus YHR129C, strain ARP1, active compounds read low 1.01 | locus YHR142W, strain chs7, active compounds read low 1.01 | locus YHR200W, strain rpn10, active compounds read low 1.02 | locus YIL066C, strain RNR3, active compounds read low 1 | locus YIL073C, strain SPO22, active compounds read low 1.08 | locus YIL125W, strain kgd1, active compounds read low 1.01 | locus YIR030C, strain dcg1, active compounds read low 1.01 | locus YJL092W, strain hpr5, active compounds read low 1.01 | locus YJL095W, strain BCK1 (second series), active compounds read low 1.01 | locus YJL095W, strain BCK1, active compounds read low 0.983 and 0.981 | locus YJL115W, strain asf1, active compounds read low 1.02 | locus YJL129C, strain trk1, active compounds read low 1 | locus YJL134W, strain LCB3, active compounds read low 1.01 | locus YJL154C, strain vps35, active compounds read low 1.01 | locus YJL164C, strain tpk1, active compounds read low 0.981 | locus YJL166W, strain qcr8, active compounds read low 1.01 | locus YJL168C, strain set2, active compounds read low 1.01 | locus YJL187C, strain SWE1 (second series), active compounds read low 0.983 | locus YJR043C, strain POL32, active compounds read low 0.973 | locus YJR066W, strain TOR1, active compounds read low 0.933
